Assay results reported in the supplement of paper PMC7801607.

Columns and labels:
[1] = tested on: CHO; assay: % viability of CHO cells (MTT); higher = less toxic; conditions: 48 h
Method in brief: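 For 48 h, attached CHO cells (10^6 cells/well, 200 µL, seeded the night before) were kept in fresh medium carrying compound at 2 or 20 µM. A colorimetric tetrazolium (MTT) assay then gave survival as percent viability versus untreated cells.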

[2] = tested on: HepG2-A16-CD81; assay: % inhibition of HepG2 viability (CellTiter-Glo); higher = more toxic; conditions: 5 µM
[3] = tested on: Plasmodium falciparum NF54 stage IV/V gametocytes; assay: % inhibition of gametocyte viability (PrestoBlue); higher = more inhibition; conditions: 48 h
Method in brief: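 Stage IV/V NF54 gametocytes at 2% gametocytaemia and 5% haematocrit (100 µL/well) were treated with compound at 1 or 5 µM and incubated for 48 h at 37 °C under stationary, hypoxic conditions. PrestoBlue (10 µL) was then added for 2 h, and fluorescence at 612 nm was read on 70 µL of transferred supernatant. Percent inhibition of gametocyte viability was normalised to vehicle and kill controls within one run.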

[4] = tested on: Plasmodium falciparum NF54 asexual blood stage; assay: % inhibition of asexual blood stage proliferation (pLDH); higher = more inhibition; conditions: 72 h
Method in brief: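 Plasmodium falciparum NF54 ring-stage cultures (1% haematocrit, 2% parasitaemia) were incubated with compound at 2 or 20 µM for 72 h at 37 °C under 4% CO2, 3% O2 and 93% N2. Survival was read at 620 nm with the parasite lactate dehydrogenase assay. Results were reported as percent inhibition of asexual proliferation relative to controls.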

[5] = tested on: Plasmodium falciparum NF54 stage IV/V gametocytes; assay: % inhibition of gametocyte viability (ATP bioluminescence); higher = more inhibition; conditions: 24 h
Method in brief: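 Stage IV/V NF54 gametocytes from density gradients (30,000 per well, 96-well plates) were incubated with compound at 1 or 5 µM for 24 h at 37 °C. A single run supplied percent inhibition of gametocyte viability, based on ATP measured with Promega BacTiter Glo and normalised to control wells.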

[6] = tested on: Plasmodium falciparum NF54 stage IV/V gametocytes; assay: % inhibition of gametocyte viability (luciferase reporter); higher = more inhibition; conditions: 48 h
Method in brief: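 Percent inhibition came from luminescence and was normalised to controls in a single run. Gametocytes (stage IV/V, NF54-Pfs16-GFP-Luc line, 2% gametocytaemia, 2% haematocrit) were treated with compound at 1 or 5 µM and incubated for 48 h at 37 °C without agitation under hypoxia. Readings used 30 µL lysate with 30 µL Promega luciferin substrate on a GloMax-Multi+ reader, integrating for 10 s.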

[7] = tested on: Plasmodium berghei ANKA liver stage in HepG2-A16-CD81; assay: % inhibition of liver stage parasite viability (luciferase); higher = more inhibition; conditions: 5 µM; 48 h
Protocol: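 Single-concentration screen of the MMV Pandemic Response Box. P. falciparum NF54 asexual blood stages: pLDH assay, 72 h at 37 °C, 2 and 20 µM, n=2. Stage IV/V gametocytes (NF54): luciferase reporter (NF54-Pfs16-GFP-Luc, 48 h), ATP bioluminescence (24 h) and PrestoBlue (48 h) at 1 and 5 µM, n=1. P. berghei liver stage (luciferase in HepG2-A16-CD81, 48 h post infection) at 5 µM, n=4. All normalised to DMSO and kill controls as % inhibition.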
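Wherever % inhibition of HepG2 viability (CellTiter-Glo) is given: HepG2-A16-CD81 hepatoma cells plated as in the liver-stage assay but without sporozoites, with DMSO wells as negative and 25 µM puromycin as positive control.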

Row | Compound | % viability of CHO cells ([1]; 2 µM) [%] | % viability of CHO cells ([1]; 20 µM) [%] | % inhibition of HepG2 viability [2] [%] | % inhibition of gametocyte viability ([3]; 1 µM) [%] | % inhibition of gametocyte viability ([3]; 5 µM) [%] | % inhibition of asexual blood stage proliferation ([4]; 2 µM) [%] | % inhibition of asexual blood stage proliferation ([4]; 20 µM) [%] | % inhibition of gametocyte viability ([5]; 1 µM) [%] | % inhibition of gametocyte viability ([5]; 5 µM) [%] | % inhibition of gametocyte viability ([6]; 1 µM) [%] | % inhibition of gametocyte viability ([6]; 5 µM) [%] | % inhibition of liver stage parasite viability [7] [%]
1 | O=c1ccc2ncc(=O)n3c2n1CC3CN1CCC(NCc2cc3c(cn2)OCCC3)CC1 (stereo unspecified) | 124 | 97.3 | 6.64 | < 0 | 28.4 | 12.5 | 40.4 | 0.762 | < 0 | < 0 | < 0 | 23.7
2 | Nc1nc(O)ncc1F | 118 | 21.7 | 0.135 | 3.77 | < 0 | -11 | -2.89 | < 0 | < 0 | < 0 | < 0 | 7.9
3 | CC(N)C12CC3CC(CC(C3)C1)C2 (stereo unspecified) | 115 | 102 | -6.21 | 4.36 | 25 | 15.8 | 20.4 | 7.67 | 2.98 | < 0 | 3.24 | -6
4 | O=C(O)[C@H]1C2CCC(CC2)[C@@H]1Nc1nc(-c2c[nH]c3ncc(F)cc23)ncc1F | 91.6 | 97.8 | -9.1 | < 0 | < 0 | 11.9 | 55.2 | 0.663 | 2.93 | < 0 | < 0 | 34
5 | Fc1ccc(-c2nc(-c3c[nH]c4ccc(Br)cc34)[nH]c2-c2ccc(F)cc2)cc1 | 97.3 | -2.96 | 1.87 | < 0 | < 0 | 74 | 83.7 | < 0 | < 0 | < 0 | < 0 | 27.7
6 | CC(C)Nc1ncnc2c1cnn2-c1ccc(Cl)cc1 | 89.8 | 122 | 13.3 | 17.9 | 15.6 | 18.3 | 69.3 | < 0 | < 0 | < 0 | 62.4 | 43.2
7 | CCCCCCC1c2ccc(O)cc2Oc2cc(O)ccc21 | 80.1 | 49.3 | 11.4 | 5.99 | < 0 | -7.32 | 12.9 | 4.64 | 15.4 | < 0 | < 0 | 42.4
8 | CCCCOC(=O)Nc1cc2nc(C3CCCCC3)[nH]c2cc1N(CC)CC | 98.9 | 101 | 3.15 | < 0 | < 0 | 18.6 | 83.2 | < 0 | 19.3 | < 0 | < 0 | 62
9 | COc1ccc2nc(-c3ccccc3)cc(O)c2c1 | 85.4 | 80.2 | 6.13 | < 0 | 7.99 | 66.9 | 94.3 | 29.5 | 13.5 | < 0 | 8.89 | 78.6
10 | c1ccc(-c2nnc3c4ccccc4c(N4CCNCC4)nn23)cc1 | 101 | 91.4 | 10.4 | 27.8 | 50.3 | 3.14 | 69.2 | < 0 | 0.889 | < 0 | 11.9 | 7.03
11 | Cc1nc(N(C)C(=O)Cc2ccc(-c3ccccn3)cc2)sc1S(N)(=O)=O | 85.2 | 59.1 | -0.405 | 20.7 | 39.1 | -8.1 | -31.8 | 4.11 | < 0 | 17.6 | < 0 | 24.8
12 | O=C(Cc1ccccc1F)Nc1nc2ccccc2[nH]1 | 104 | 87.3 | 7.61 | 5.47 | 21.8 | 37.1 | 29.8 | < 0 | < 0 | < 0 | < 0 | -7.69
13 | O=C(Nc1cccc(C2=NCCN2)c1)c1ccc(-c2ccc(C(=O)Nc3cccc(C4=NCCN4)c3)cc2)cc1 | 90.2 | 96.3 | 14.5 | 31.3 | 62.4 | 54 | 41.2 | 7.89 | 38 | < 0 | 59.1 | 15.4
14 | O=C(NCc1ccc2c3c(cccc13)C(=O)N2)c1cccs1 | 135 | 156 | 1.86 | < 0 | < 0 | 6.3 | 16 | < 0 | < 0 | < 0 | 16.9 | 17.9
15 | O=C(c1ccccc1)N1CCN(c2ccccc2NC(=O)C(Cl)(Cl)Cl)CC1 | 113 | 74.3 | 3.18 | < 0 | 5.75 | 50.4 | 118 | < 0 | < 0 | < 0 | < 0 | 28.1
16 | O=S(=O)(Nc1cccc2cccnc12)c1ccccc1 | 85 | 121 | 5.35 | 4.79 | < 0 | 8.89 | 70 | < 0 | < 0 | < 0 | < 0 | 0.562
17 | COc1cc2c(O)c3c(c(-c4ccc5c(c4)OCO5)c2cc1OC)C(=O)OC3 | 98 | 86.4 | 58.9 | 13 | 17.7 | 44.2 | 99.9 | < 0 | < 0 | < 0 | < 0 | 58.4
18 | COc1cc(NCc2ccc3nc(N)nc(N)c3c2C)cc(OC)c1OC | 109 | 47.7 | 17.2 | < 0 | < 0 | 40.8 | 88.6 | < 0 | < 0 | < 0 | < 0 | 69.1
19 | COc1ccc2cc3[n+](cc2c1OCCN(CCn1cncn1)Cc1ccc(F)cc1F)CCc1cc2c(cc1-3)OCO2 | 89.4 | 74.2 | 22.1 | < 0 | < 0 | 78.3 | 84.3 | < 0 | 30.9 | < 0 | 10.3 | 2.84
20 | CCc1cc(Cc2cnc(N)nc2N)cc2c1N(C)CCC2C (stereo unspecified) | 96.1 | 110 | 7.88 | < 0 | < 0 | 16.7 | 95.1 | < 0 | < 0 | < 0 | < 0 | 7.3
21 | O=c1cc(NCCCN[C@@H]2CCOc3c(Br)cc(Br)cc32)[nH]c2ccsc12 | 275 | 54.3 | 21.6 | 17.8 | 12.4 | 42.9 | 78.3 | < 0 | < 0 | < 0 | 11.8 | 74.7
22 | Cc1c(CN(C)C(=O)/C=C/c2cnc3c(c2)C(C)(C)C(=O)N3)oc2ccccc12 | 105 | 87.2 | 9.28 | < 0 | 9.55 | 13.1 | 78.8 | < 0 | < 0 | < 0 | 15.2 | 11.2
23 | COc1cc(Cc2cnc(N)nc2N)c2c(c1OC)OC(C1CC1)C=C2 (stereo unspecified) | 103 | 67.7 | -4.44 | 36.3 | 6.68 | 13 | 34 | 1.06 | < 0 | 35.9 | 1.69 | 56.5
